# Results: ChEMBL document CHEMBL3988442, “University of Dundee, Small-Polar-MMV Screening Library” (2021)
# In all, about 66,000 compounds went through this assay and about 960 (1.5%) showed an effect of 50% or more. Shown is part of a subset that was picked to be rich in strong results.
# Tested on: Trypanosoma brucei
# Experiment: Trypanosoma brucei 72 hour study
# Type: functional, organism-based
# Design: scale not given: in the data most compounds retested in dose-response had high values
compound,measurement,setting,value
Cl.Cl.c1cnc(NCc2cncc3c2CCN(Cc2cccs2)C3)nc1,Percent Effect,"30 µM, 30.03 µM",-8.466%
COc1cccc(-c2noc(C3CCN(Cc4ccccc4F)C3)n2)c1.Cl (stereo not drawn),Percent Effect,"30.3 µM, […]",-18.78%
Cc1noc(C)c1CN1CC[C@@H](OCC2CC2)[C@@H](Cc2ccccc2)C1.O=C(O)C(F)(F)F,Percent Effect,"30 µM, 30.03 µM",12.8%
CCn1ccnc1CN1CCCC(CO)(Cc2cccc(OC)c2)C1 (stereo not drawn),Percent Effect,"30 µM, 30.03 µM",-22.09%
COc1cccc(C2CCCN2Cc2nnnn2C2CC2)c1 (stereo not drawn),Percent Effect,"30 µM, 30.03 µM",7.439%
COCC1CN(C(=O)Nc2cc(Cl)cc(Cl)c2)CCO1 (stereo not drawn),Percent Effect,"30.3 µM, […]",-16.88%
Cc1nn(C)c2cnn(CC(=O)NCc3ccccc3F)c12,Percent Effect,"30.3 µM, […]",-20.3%
CCCc1nc(NCC(=O)N2CCOCC2)c2c(n1)c(C)nn2CC,Percent Effect,"30.3 µM, […]",-24.9%
Cc1c[nH]c(CN2CCC3(CCCN(Cc4ccc(F)c(F)c4)C3)C2)n1 (stereo not drawn),Percent Effect,"30 µM, 30.03 µM",12.03%
O=c1c(CN2CC3CCCN3C[C@@H]2CCO)coc2ccc(Cl)cc12 (stereo partly drawn),Percent Effect,"30.3 µM, […]",-20.01%
Cc1n[nH]cc1CNC1(c2ccc(Br)cc2)CC1,Percent Effect,"30.3 µM, […]",-166.2%
COC1CCN(C(=O)Cc2csc(-c3ccc(F)cc3)n2)CC1,Percent Effect,"30.3 µM, […]",9.7%
CCOCCCNCc1cc2c(C)cc(C)cc2n2c(=O)n(C)nc12,Percent Effect,"30.3 µM, […]",2.995%
CC(C)Oc1cc(N2CC[C@H](CO)[C@@H](O)C2)nc(N)n1,Percent Effect,"30 µM, 30.03 µM",-21.24%
CN1CCN(Cc2cnc3n2CCN(Cc2cccnc2)CC3)CC1.O=C(O)C(F)(F)F.O=C(O)C(F)(F)F.O=C(O)C(F)(F)F,Percent Effect,"30.3 µM, […]",-39.08%
Cc1ccc(CN2CCCC3(CCN(S(C)(=O)=O)C3)C2)o1.O=C(O)C(F)(F)F (stereo not drawn),Percent Effect,"30 µM, 30.03 µM",16.24%
Cn1ccc2c(C(=O)N3CCN(C(=O)C4CCCC4)CC3)cccc21,Percent Effect,"30.3 µM, […]",-0.9219%
CN(C)C(=O)c1cccc(NC(=O)N(CCO)Cc2ccsc2)c1,Percent Effect,"30 µM, 30.03 µM",-3.434%
CC1(C)CNC(=O)c2nc(-c3ccccc3)[nH]c2C1,Percent Effect,"30 µM, 30.03 µM",-21.93%
COc1ccc(C2Nc3cc(Cl)ccc3C3=NCCN32)cc1CO (stereo not drawn),Percent Effect,"30.3 µM, […]",83.77%
CCN1c2ccc(-c3cncn3CCCn3ccnc3C)cc2CC1C.Cl (stereo not drawn),Percent Effect,"30.3 µM, […]",7.904%
CCNC(=O)[C@@H]1C[C@H](N)CN1Cc1ccc(Sc2ccc(C)cc2)o1,Percent Effect,"30.3 µM, […]",18.4%
O=C(C1CCC1)N1CCC2(CCCN2CC2CC2)CC1.O=C(O)C(F)(F)F,Percent Effect,"30.3 µM, […]",-53.73%
CCCNc1cc(-c2c[nH]nc2C2CCN(C(=O)C3CCC3)C2)ccn1 (stereo not drawn),Percent Effect,"30.3 µM, […]",99.71%
Cc1ccc(CN2CCc3nnc(CN4CCCC4=O)n3CC2)o1.O=C(O)C(F)(F)F,Percent Effect,"30.3 µM, […]",11.51%
CCCc1cncnc1N1CCC(NCc2ccc(O)cc2)CC1,Percent Effect,"30 µM, 30.03 µM",63.63%
Cc1nc(CN2CCO[C@H]3[C@H](OCC(=O)N(C)C)CC[C@@H]32)cs1.O=C(O)C(F)(F)F,Percent Effect,"30 µM, 30.03 µM",-32.64%
COc1cccc(Cn2c(C3CCNCC3)cc3cccnc32)c1.Cl,Percent Effect,"30.3 µM, […]",94.63%
O=C(NCCC1COc2ccccc2O1)c1ccc(-c2cn[nH]c2)nc1 (stereo not drawn),Percent Effect,"30 µM, 30.03 µM",81.06%
CNC(=O)N1CCC2(CC1)c1ncc(C)n1CCN2C.O=C(O)C(F)(F)F.O=C(O)C(F)(F)F,Percent Effect,"30.3 µM, […]",11.26%
Cl.c1cc(CNc2cnc(C3CCCN3)cn2)ccn1 (stereo not drawn),Percent Effect,"30.3 µM, […]",-6.296%
O[C@]12CC[C@H](CC1)N(Cc1ccc(F)cc1)C2CN1CCOCC1 (stereo partly drawn),Percent Effect,"30.3 µM, […]",-19.63%
CO[C@@H]1CCN(c2nnc(C)s2)C[C@@H]1Cc1cccc(C)c1.O=C(O)C(F)(F)F,Percent Effect,"30.3 µM, […]",-8.568%
Cc1ncsc1CN1C[C@@H]2COC[C@]2(C(=O)NCC2CC2)C1.O=C(O)C(F)(F)F,Percent Effect,"30 µM, 30.03 µM",-10.84%
O[C@@H]1CN(CC2=Cc3cc(Cl)ccc3OC2)CC[C@H]1N1CCCCCC1,Percent Effect,"30.3 µM, […]",78.41%
COc1ccc(OCCc2sc(C3(O)CCCNCC3)nc2C)cc1.Cl (stereo not drawn),Percent Effect,"30.3 µM, […]",34.01%
Cc1ccoc1C(=O)N1C[C@H](OCc2cccnc2)[C@H]2OCCC[C@H]21.O=C(O)C(F)(F)F,Percent Effect,"30 µM, 30.03 µM",55.38%
N#Cc1c2n(c3c(=O)[nH]cnc13)CCCC2,Percent Effect,"30 µM, 30.03 µM",-59.85%
O=C(NCCc1cccs1)[C@H]1CO[C@H]2CCN(C3CCC3)C[C@H]2C1.O=C(O)C(F)(F)F,Percent Effect,"30.3 µM, […]",-77.19%
Cc1nc(-c2ccc(F)cc2)cc(C2CCNCC2)n1,Percent Effect,"30.3 µM, […]",-5.19%
COCCN1CCC2(CCCN(Cc3ccoc3)C2)C1=O.O=C(O)C(F)(F)F (stereo not drawn),Percent Effect,"30.3 µM, […]",-22.78%
Cc1ccc(CN2CC3(CCN(C(=O)c4cscn4)C3)C2)o1.O=C(O)C(F)(F)F,Percent Effect,"30 µM, 30.03 µM",-9.237%
O=C1CN(C(=O)c2ccc(Cl)cc2)CC(O)CN1Cc1cccs1 (stereo not drawn),Percent Effect,"30.3 µM, […]",99.92%
CN1CC(=O)N(c2cccnc2)CC12CCN(C(=O)c1cccn1C)C2.O=C(O)C(F)(F)F.O=C(O)C(F)(F)F (stereo not drawn),Percent Effect,"30.3 µM, […]",-4.553%
CCn1ncc(-c2cc(C(F)(F)F)nc(N3CCC(N)CC3)n2)c1C,Percent Effect,"30.3 µM, […]",100.2%
CCNc1nc(-c2cccnc2)c(-c2ccnc(NCCO)n2)s1,Percent Effect,"30.3 µM, […]",9.967%
COCC(=O)N1CCC2(CC1)CN(c1ncccn1)CCO2,Percent Effect,"30.3 µM, […]",-22.4%
Cn1cc(CN2CCOC3(CCCN(c4cccc(F)c4)C3)C2)cn1.O=C(O)C(F)(F)F.O=C(O)C(F)(F)F (stereo not drawn),Percent Effect,"30.3 µM, […]",-12.05%
Cn1ncc2c(N3CC(N4CCCCC4)C3)nc(C3CCCC3)nc21,Percent Effect,"30 µM, 30.03 µM",-31.56%
CN(CC(=O)NCC(F)(F)F)C(=O)c1ccc(C(=O)OC(C)(C)C)cc1,Percent Effect,"30 µM, 30.03 µM",14.69%
Cc1cnn(CCNCc2nc(Cc3ccccc3)no2)c1,Percent Effect,"30 µM, 30.03 µM",-8.184%
CC(NC(=O)NCc1cc(Br)cs1)c1ccccn1 (stereo not drawn),Percent Effect,10 µM,-58.94%
COc1ccc(CN2CCC(c3nnc(-c4scnc4C)o3)CC2)cc1,Percent Effect,"30.3 µM, […]",3.062%
CCc1cc(N[C@@H]2C[C@H]3CC[C@@H]2C3)n2nccc2n1,Percent Effect,"30 µM, 30.03 µM",24.99%
CCCn1cc(-c2ccnc(NC3CCCc4ccccc43)n2)c(C)n1 (stereo not drawn),Percent Effect,"30 µM, 30.03 µM",15.8%
CCCn1ncc(-c2ccnc(N[C@@H]3C[C@@H]4CC[C@H]3C4)n2)c1C,Percent Effect,"30.3 µM, […]",89.15%
CCCn1ncc(-c2ccnc(NC3CCSC3)n2)c1C (stereo not drawn),Percent Effect,"30.3 µM, […]",99.54%
Cn1ncc2c(N[C@@H]3C[C@@H]4CC[C@H]3C4)nc(-c3ccncc3)nc21,Percent Effect,"30.3 µM, […]",-15.13%
CCCn1cc(-c2ccnc(NC3CCc4ccccc43)n2)c(C)n1 (stereo not drawn),Percent Effect,"30 µM, 30.03 µM",34.15%
CCCn1ncc(-c2ccnc(NC3CCCc4ccccc43)n2)c1C (stereo not drawn),Percent Effect,"30 µM, 30.03 µM",93.43%
CCCn1ncc(-c2ccnc(NC3CC(C)(C)NC(C)(C)C3)n2)c1C,Percent Effect,"30.3 µM, […]",25.37%
CCCn1cc(-c2ccnc(NC3CCc4ccccc4C3)n2)c(C)n1 (stereo not drawn),Percent Effect,"30 µM, 30.03 µM",2.067%
Cc1ccc(C(=O)N2CCC3(CCN3c3ncccn3)C2)cn1.O=C(O)C(F)(F)F (stereo not drawn),Percent Effect,"30 µM, 30.03 µM",-27.47%
COC(=O)CCN(C)C(=O)c1csc(Cc2ccccc2F)n1,Percent Effect,"30 µM, 30.03 µM",-48.33%
O=C(O)C(F)(F)F.O=C(c1ccccc1)N1CCC2(CCCN2c2ncccn2)CC1,Percent Effect,"30 µM, 30.03 µM",-3.287%
Cc1nnsc1CN1C[C@H]2CC[C@@H]1CN(Cc1ccc(F)cc1)C2,Percent Effect,"30 µM, 30.03 µM",-34.67%
CCCN1C[C@H]2CC[C@@H]1CN(Cc1cccc(O)c1)C2,Percent Effect,"30.3 µM, […]",-137.4%
Oc1cccc(CN2C[C@H]3CC[C@@H]2CN(Cc2ccc(F)cc2)C3)c1,Percent Effect,"30.3 µM, […]",102.6%
Cc1ccc(CN2CCc3nnc(COCCN(C)C)n3CC2)o1.O=C(O)C(F)(F)F.O=C(O)C(F)(F)F,Percent Effect,"30.3 µM, […]",-5.489%
Cc1ccc2c(n1)N(CC1CC1)CCN(Cc1cnn(C)c1)C2,Percent Effect,"30.3 µM, […]",-21.1%
Cc1ccnc(N2CCC(C(N)=O)CC2)n1,Percent Effect,"30.3 µM, […]",-17.59%
c1cc(-c2cn3nccc3nc2C2CCCCC2)nc(N2CCCC2)n1,Percent Effect,"30.3 µM, […]",41.66%
CN1CCCN(c2nccc(-c3cc(C(=O)O)ccn3)n2)CC1,Percent Effect,"30 µM, 30.03 µM",-37.76%
CN1CCCN(c2nccc(-c3c[nH]nc3-c3ccncc3)n2)CC1,Percent Effect,"30.3 µM, […]",10.61%
CN1CCCN(c2nccc(-c3cncnc3C3CCCCC3)n2)CC1,Percent Effect,"30.3 µM, […]",-3.717%
NC(=O)C1CCN(c2nccc(-c3c[nH]nc3C3CCCCC3)n2)CC1,Percent Effect,"30.3 µM, […]",100.2%
NC(=O)[C@H]1CCCN(c2nccc(-c3c[nH]nc3-c3cccnc3)n2)C1,Percent Effect,"30.3 µM, […]",-17.38%
CN1CCN(c2nccc(-c3cncnc3C3CCCCC3)n2)CC1,Percent Effect,"30.3 µM, […]",-9.341%
CN1CCCN(c2nccc(-c3c[nH]nc3C3CCCCC3)n2)CC1,Percent Effect,"30 µM, 30.03 µM",98.42%
c1cc(-c2c[nH]nc2C2CCCCC2)nc(N2CCCCCC2)n1,Percent Effect,"30.3 µM, […]",99.82%
Nc1nccc(-c2c[nH]nc2C2CCCCC2)n1,Percent Effect,"30 µM, 30.03 µM",44.22%
CN1CCCN(c2nccc(-c3c[nH]c4ccc(Br)cc34)n2)CC1,Percent Effect,"30.3 µM, […]",99.21%
Cc1nnsc1C(=O)N1CCCC(n2nnc3cc(F)ccc32)C1 (stereo not drawn),Percent Effect,"30.3 µM, […]",2.47%
CC1COCCN1Cc1nc(-c2ccsc2)no1 (stereo not drawn),Percent Effect,"30.3 µM, […]",-0.3401%
same,Percent Effect,"10 mM, 10 mM as filed; unlikely as a test dose",-39.38%
CC(C)N1CCO[C@@H]2CN(S(=O)(=O)c3cccs3)CC[C@@H]2C1.O=C(O)C(F)(F)F,Percent Effect,"30.3 µM, […]",-39.91%
COc1ccc(OC)c(CN2CCc3nc4ccsc4c(=O)n3CC2)c1.Cl,Percent Effect,"30.3 µM, […]",12.93%
OC[C@H]1CCCN1c1nccc(-c2cncnc2C2CCCCC2)n1,Percent Effect,"30.3 µM, […]",-14.29%
OC[C@H]1CCCN1c1nccc(-c2c[nH]nc2C2CCCCC2)n1,Percent Effect,"30.3 µM, […]",98.96%
OC[C@@H]1CCCN1c1nccc(-c2c[nH]nc2-c2ccncc2)n1,Percent Effect,"30.3 µM, […]",21.87%
CCc1noc(C(C)N(C)CC(=O)Nc2ccc(Br)cc2C)n1 (stereo not drawn),Percent Effect,"30 µM, 30.03 µM",-22.21%
COc1ncccc1CN1C[C@@H]2COC[C@]2(COCC(=O)N(C)C)C1.O=C(O)C(F)(F)F.O=C(O)C(F)(F)F,Percent Effect,"30 µM, 30.03 µM",-7.446%
CC(C)(C)c1nccc(C2(c3ccccc3Cl)CCNCC2)n1,Percent Effect,"30 µM, 30.03 µM",98.68%
CC(C)c1nccc(C2(c3ccccc3Cl)CCNCC2)n1,Percent Effect,"30 µM, 30.03 µM",-6.514%
Clc1ccccc1C1(c2ccnc(C3CC3)n2)CCNCC1,Percent Effect,"30 µM, 30.03 µM",-58.64%
Clc1ccccc1C1(c2ccnc(CC3CC3)n2)CCNCC1,Percent Effect,"30 µM, 30.03 µM",25.18%
Clc1ccccc1C1(c2ccnc(-c3ncccn3)n2)CCNCC1,Percent Effect,"30 µM, 30.03 µM",30.19%
Clc1ccccc1C1(c2ccnc(C3CCCC3)n2)CCNCC1,Percent Effect,"30 µM, 30.03 µM",101.7%
